# Data published in the supplement of paper PMC8728848.
# The entries come from a sample that favours the strongest signals as a whole.
# B1: GS13814A-bth-462-26-462 (Bacteroides thetaiotaomicron) (protein)
# chain: DDRDNLMVNDQIGLLHSTYTETEIFRGMDTPYQLFVIKSGKGKQETEVSISVDETVLQSYNTDNGTSIQLLPSDCYTILQPALRLNDSDYRKAFDIKWNADRLSDLLSTGKEYGLPIQMSVVQNFISADDERLKTIIVPTIKEPYLQMDVPGMSPVTDFMPTFGDLNERELFVKIRTNYSNDEDISFQIEVDPQLVIDYNTAHGTAYKMLPESSFTVDNKGVILTGMKETFIKIKYHKKGLIPEEGTYLFGDYVLPLRITSVSKYGISPDAASKLYTVKFQPDPIDKKGWSVIDFNNCCTQDGGWYLNMGWGVESLIDNNPGTQWLCRWDVKEPLPYYFVFDMGKEYTLFRFGFANPVAPAAHVWAGTSKAGYVEASIDNENWVKLKDWTSPKIGEPNVNMDVPATQARYIRFVITDTYPTYDGLRVSLGEVYAWGM
# Tests used:
# Assay in all cases: glycan array binding signal (z-score within array); higher = stronger binding
# Conditions in all cases: glycan notation: IUPAC condensed, linker removed
# [1] = molecular target: Fuc(a1-2)Gal(b1-3)GalNAc(b1-3)Gal(a1-4)Gal(b1-4)Glc
# Outline: (§1)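 Glycan array binding is given as a within-array Z-score, which can be read as non-binding when negative. The arrays, 3228 of them, came from the Consortium for Functional Glycomics database and were retained only where the protein sequence was available. Z-scores were averaged across arrays of the same protein sequence at different concentrations or buffers and across linkers.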
# [2] = molecular target: Fuc(a1-2)Gal(b1-3)GlcNAc(b1-3)[Neu5Ac(a2-6)Gal(b1-4)GlcNAc(b1-6)]Gal(b1-4)Glc
# Outline: as §1
# [3] = molecular target: Fuc(a1-2)Gal(b1-3)[Fuc(a1-4)]GlcNAc(b1-2)Man(a1-3)[Fuc(a1-2)Gal(b1-3)[Fuc(a1-4)]GlcNAc(b1-2)Man(a1-6)]Man(b1-4)GlcNAc(b1-4)[Fuc(a1-6)]GlcNAc(b1-4)[Fuc(a1-6)]GlcNAc
# Outline: as §1
# [4] = molecular target: Fuc(a1-2)Gal(b1-4)[Fuc(a1-3)]GlcNAc(b1-3)GalNAc
# Outline: as §1
# [5] = molecular target: Fuc(a1-2)Gal6S(b1-3)GlcNAc6S
# Outline: as §1
# [6] = molecular target: Fuc(a1-2)[Gal(a1-3)]Gal(b1-4)[Fuc(a1-3)]Glc
# Outline: as §1
# [7] = molecular target: Fuc(a1-2)[Gal(a1-4)]Gal(b1-4)GlcNAc
# Outline: as §1
# [8] = molecular target: Fuc(a1-2)[GalNAc(a1-3)]Gal(b1-3)GalNAc(b1-3)Gal(a1-4)Gal(b1-4)Glc
# Outline: as §1
# [9] = molecular target: Fuc(a1-2)[GalNAc(a1-3)]Gal(b1-4)GlcNAc(b1-3)Gal(b1-4)GlcNAc(b1-3)Gal(b1-4)GlcNAc
# Outline: as §1
# [10] = molecular target: Fuc(a1-2)[GalNAc(a1-3)]Gal(b1-4)GlcNAc(b1-3)GalNAc
# Outline: as §1
# [11] = molecular target: Fuc(a1-2)[GalNAc(a1-3)]Gal(b1-4)[Fuc(a1-3)]GlcNAc(b1-3)GalNAc
# Outline: as §1
# [12] = molecular target: Fuc(a1-3)[Gal(b1-4)]GlcNAc(b1-2)Man
# Outline: as §1
# [13] = molecular target: Fuc(a1-3)[Gal3S(b1-4)]GlcNAc
# Outline: as §1
# [14] = molecular target: Fuc(a1-3)[GalNAc(b1-4)]GlcNAc
# Outline: as §1
# Fuc(a1-4)GlcNAc = molecular target: Fuc(a1-4)GlcNAc
# Outline: as §1
# Gal(b1-3)GalNAc(b1-3)Gal = molecular target: Gal(b1-3)GalNAc(b1-3)Gal
# Outline: as §1
# [15] = molecular target: Gal(b1-3)GlcNAc(b1-3)Gal(b1-4)[Fuc(a1-3)]GlcNAc
# Outline: as §1
# [16] = molecular target: Gal(b1-3)[Neu5Ac(b2-6)]GalNAc
# Outline: as §1
# Gal(b1-4)Glc6S = molecular target: Gal(b1-4)Glc6S
# Outline: as §1
# [17] = molecular target: Gal(b1-4)GlcNAc(b1-3)Gal(b1-3)GlcNAc
# Outline: as §1
# [18] = molecular target: Gal(b1-4)GlcNAc(b1-3)Gal(b1-4)GlcNAc(b1-2)[Gal(b1-4)GlcNAc(b1-3)Gal(b1-4)GlcNAc(b1-6)]Man(a1-6)[Gal(b1-4)GlcNAc(b1-3)Gal(b1-4)GlcNAc(b1-2)Man(a1-3)]Man(b1-4)GlcNAc(b1-4)GlcNAc
# Outline: as §1
# [19] = molecular target: Gal(b1-4)GlcNAc(b1-3)Gal(b1-4)[Fuc(a1-3)]GlcNAc(b1-3)Gal(b1-4)[Fuc(a1-3)]GlcNAc
# Outline: as §1
# [20] = molecular target: Gal(b1-4)GlcNAc(b1-3)[Gal(b1-4)GlcNAc(b1-6)]Gal(b1-4)GlcNAc
# Outline: as §1
# [21] = molecular target: Gal(b1-4)GlcNAc(b1-3)[GlcNAc(b1-6)]Gal(b1-4)GlcNAc
# Outline: as §1
# Gal(b1-6)Gal = molecular target: Gal(b1-6)Gal
# Outline: as §1
# Gal3S(b1-4)Glc = molecular target: Gal3S(b1-4)Glc
# Outline: as §1
# Gal3S6S(b1-4)GlcNAc6S = molecular target: Gal3S6S(b1-4)GlcNAc6S
# Outline: as §1
# GalNAc(b1-3)Gal = molecular target: GalNAc(b1-3)Gal
# Outline: as §1
# [22] = molecular target: GalNAc(b1-3)Gal(a1-4)Gal(b1-4)GlcNAc
# Outline: as §1
# GalNAc(b1-6)GalNAc = molecular target: GalNAc(b1-6)GalNAc
# Outline: as §1
# [23] = molecular target: GlcNAc(b1-3)Gal(b1-4)GlcNAc(b1-3)Gal(b1-4)GlcNAc(b1-2)[GlcNAc(b1-3)Gal(b1-4)GlcNAc(b1-3)Gal(b1-4)GlcNAc(b1-6)]Man(a1-6)[GlcNAc(b1-3)Gal(b1-4)GlcNAc(b1-3)Gal(b1-4)GlcNAc(b1-2)Man(a1-3)]Man(b1-4)GlcNAc(b1-4)[Fuc(a1-6)]GlcNAc
# Outline: as §1
# [24] = molecular target: GlcNAc(b1-3)Gal(b1-4)GlcNAc(b1-3)Gal(b1-4)GlcNAc(b1-3)Gal(b1-4)GlcNAc(b1-2)Man(a1-3)[GlcNAc(b1-3)Gal(b1-4)GlcNAc(b1-3)Gal(b1-4)GlcNAc(b1-3)Gal(b1-4)GlcNAc(b1-2)Man(a1-6)]Man(b1-4)GlcNAc(b1-4)GlcNAc
# Outline: as §1
# [25] = molecular target: GlcNAc(b1-3)Gal(b1-4)GlcNAc(b1-3)Gal(b1-4)GlcNAc(b1-3)Gal(b1-4)GlcNAc(b1-3)Gal(b1-4)GlcNAc(b1-2)Man(a1-3)[GlcNAc(b1-3)Gal(b1-4)GlcNAc(b1-3)Gal(b1-4)GlcNAc(b1-3)Gal(b1-4)GlcNAc(b1-3)Gal(b1-4)GlcNAc(b1-2)Man(a1-6)]Man(b1-4)GlcNAc(b1-4)[Fuc(a1-6)]GlcNAc
# Outline: as §1
# [26] = molecular target: GlcNAc(b1-3)[GlcNAc(b1-6)]Gal(b1-4)GlcNAc
# Outline: as §1
# Kdn(a2-3)Gal(b1-3)GalNAc = molecular target: Kdn(a2-3)Gal(b1-3)GalNAc
# Outline: as §1
# Man(a1-3)[Man(a1-6)]Man = molecular target: Man(a1-3)[Man(a1-6)]Man
# Outline: as §1
# [27] = molecular target: Man(a1-3)[Man(a1-6)]Man(a1-6)[Man(a1-3)]Man
# Outline: as §1
# Man(a1-6)Man = molecular target: Man(a1-6)Man
# Outline: as §1
# [28] = molecular target: Neu5Ac(a2-3)Gal(b1-3)]Neu5Ac(a2-3)Gal(b1-4)]GlcNAc
# Outline: as §1
# Neu5Ac(a2-3)Gal(b1-4)Glc = molecular target: Neu5Ac(a2-3)Gal(b1-4)Glc
# Outline: as §1
# [29] = molecular target: Neu5Ac(a2-3)Gal(b1-4)GlcNAc(b1-3)Gal
# Outline: as §1
# [30] = molecular target: Neu5Ac(a2-3)Gal(b1-4)GlcNAc(b1-3)Gal(b1-4)[Fuc(a1-3)]GlcNAc
# Outline: as §1
# [31] = molecular target: Neu5Ac(a2-3)Gal(b1-4)GlcNAc(b1-3)GalNAc
# Outline: as §1
# [32] = molecular target: Neu5Ac(a2-3)Gal(b1-4)[Fuc(a1-3)]GlcNAc(b1-3)Gal(b1-4)GlcNAc
# Outline: as §1
# [33] = molecular target: Neu5Ac(a2-3)Gal(b1-4)[Fuc(a1-3)]GlcNAc(b1-3)GalNAc
# Outline: as §1
# [34] = molecular target: Neu5Ac(a2-3)[GalNAc(b1-4)]Gal(b1-4)GlcNAc(b1-3)GalNAc
# Outline: as §1
# [35] = molecular target: Neu5Ac(a2-6)Gal(b1-4)GlcNAc
# Outline: as §1
# [36] = molecular target: Neu5Ac(a2-6)Gal(b1-4)GlcNAc(b1-2)Man(a1-3)[GlcNAc(b1-2)Man(a1-6)]Man(b1-4)GlcNAc(b1-4)GlcNAc
# Outline: as §1
# [37] = molecular target: Neu5Ac(a2-6)Gal(b1-4)GlcNAc(b1-3)Gal(b1-4)GlcNAc(b1-3)[Neu5Ac(a2-6)Gal(b1-4)GlcNAc(b1-3)Gal(b1-4)GlcNAc(b1-6)]GalNAc
# Outline: as §1
# [38] = molecular target: Neu5Ac(a2-6)Gal(b1-4)GlcNAc(b1-3)Gal(b1-4)GlcNAc(b1-6)[Gal(b1-3)]GalNAc
# Outline: as §1
# [39] = molecular target: Neu5Ac(a2-8)Neu5Ac(a2-3)Gal(b1-4)GlcNAc
# Outline: as §1
# [40] = molecular target: Neu5Ac(a2-8)Neu5Ac(a2-8)Neu5Ac(a2-3)Gal(b1-4)Glc
# Outline: as §1
# [41] = molecular target: Neu5Gc(a2-3)Gal(b1-4)GlcNAc
# Outline: as §1
# [42] = molecular target: Neu5Gc(a2-8)Neu5Ac(a2-3)Gal(b1-4)GlcNAc
# Outline: as §1
binder,measurement,setting,value
B1,glycan array binding signal (z-score),[1],-0.308
same,glycan array binding signal (z-score),[2],-0.718
same,glycan array binding signal (z-score),[3],0.703
same,glycan array binding signal (z-score),[4],2.19
same,glycan array binding signal (z-score),[5],3.15
same,glycan array binding signal (z-score),[6],0.027
same,glycan array binding signal (z-score),[7],1.11
same,glycan array binding signal (z-score),[8],1.01
same,glycan array binding signal (z-score),[9],-0.363
same,glycan array binding signal (z-score),[10],-0.276
same,glycan array binding signal (z-score),[11],2.42
same,glycan array binding signal (z-score),[12],0.981
same,glycan array binding signal (z-score),[13],1.23
same,glycan array binding signal (z-score),[14],2.12
same,glycan array binding signal (z-score),Fuc(a1-4)GlcNAc,14.3
same,glycan array binding signal (z-score),Gal(b1-3)GalNAc(b1-3)Gal,0.61
same,glycan array binding signal (z-score),[15],0.725
same,glycan array binding signal (z-score),[16],-0.165
same,glycan array binding signal (z-score),Gal(b1-4)Glc6S,-0.019
same,glycan array binding signal (z-score),[17],-0.895
same,glycan array binding signal (z-score),[18],-0.241
same,glycan array binding signal (z-score),[19],0.104
same,glycan array binding signal (z-score),[20],-0.298
same,glycan array binding signal (z-score),[21],-0.604
same,glycan array binding signal (z-score),Gal(b1-6)Gal,0.332
same,glycan array binding signal (z-score),Gal3S(b1-4)Glc,-0.952
same,glycan array binding signal (z-score),Gal3S6S(b1-4)GlcNAc6S,2.45
same,glycan array binding signal (z-score),GalNAc(b1-3)Gal,-0.506
same,glycan array binding signal (z-score),[22],2.74
same,glycan array binding signal (z-score),GalNAc(b1-6)GalNAc,-0.44
same,glycan array binding signal (z-score),[23],0.296
same,glycan array binding signal (z-score),[24],-0.256
same,glycan array binding signal (z-score),[25],1.41
same,glycan array binding signal (z-score),[26],-0.285
same,glycan array binding signal (z-score),Kdn(a2-3)Gal(b1-3)GalNAc,0.216
same,glycan array binding signal (z-score),Man(a1-3)[Man(a1-6)]Man,0.087
same,glycan array binding signal (z-score),[27],-1
same,glycan array binding signal (z-score),Man(a1-6)Man,0.563
same,glycan array binding signal (z-score),[28],2.12
same,glycan array binding signal (z-score),Neu5Ac(a2-3)Gal(b1-4)Glc,2.85
same,glycan array binding signal (z-score),[29],-0.359
same,glycan array binding signal (z-score),[30],-1.35
same,glycan array binding signal (z-score),[31],-0.818
same,glycan array binding signal (z-score),[32],2.69
same,glycan array binding signal (z-score),[33],2.14
same,glycan array binding signal (z-score),[34],-1.22
same,glycan array binding signal (z-score),[35],-0.069
same,glycan array binding signal (z-score),[36],0.48
same,glycan array binding signal (z-score),[37],-1.35
same,glycan array binding signal (z-score),[38],-0.806
same,glycan array binding signal (z-score),[39],-1.27
same,glycan array binding signal (z-score),[40],-1.35
same,glycan array binding signal (z-score),[41],1.47
same,glycan array binding signal (z-score),[42],-0.879
